# WRN helicase inh = qHTS for Inhibitors of WRN Helicase; AID 651768, 2012; WRN helicase unwinding, fluorescent forked duplex, kinetic; 360,000 tested, 0.46% active; Bifunctional 3'-5' exonuclease/ATP-dependent helicase WRN (Homo sapiens), Q14191; Potency, µM (titrated, usually from 114 µM), actives largely listed as inhibitors; note: nearly all actives have a fitted effect of over 55% in size
#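 Screening of the MLSMR collection measured strand separation of a quenched forked DNA duplex (100 nM) by 20 nM WRN with 2 mM ATP, all final. Compounds were preincubated with enzyme 15 min at room temperature.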
# POLH inh = qHTS for Inhibitors of Polymerase Eta | DNA polymerase eta (Homo sapiens), Q9Y253 | recombinant Pol eta, fluorescent DNA replication assay | Potency, µM (top dose mostly 114 µM), actives largely listed as inhibitors | 390,000 tested, 1.2% active
#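 Pol eta at 10 nM preincubated with compounds 15 min at room temperature; reaction started with fluorescent substrate (50 nM final) and read kinetically at 0 and 10 min.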
# PI5P4K alpha inh = qHTS for Inhibitors of phosphatidylinositol 5-phosphate 4-kinase (PI5P4K); PI5P4Kalpha enzyme, ADP-Glo luminescence, 60 min; hits give low values; max response, %; 330,000 tested, 1.2% active; AID 652105, 2013; active = max response of -50% or lower; inconclusive = between -30% and -50%; inactive = -30% or higher; note: value at the top dose of about 77 µM
# Target sequence (P48426 whole entry, looked up): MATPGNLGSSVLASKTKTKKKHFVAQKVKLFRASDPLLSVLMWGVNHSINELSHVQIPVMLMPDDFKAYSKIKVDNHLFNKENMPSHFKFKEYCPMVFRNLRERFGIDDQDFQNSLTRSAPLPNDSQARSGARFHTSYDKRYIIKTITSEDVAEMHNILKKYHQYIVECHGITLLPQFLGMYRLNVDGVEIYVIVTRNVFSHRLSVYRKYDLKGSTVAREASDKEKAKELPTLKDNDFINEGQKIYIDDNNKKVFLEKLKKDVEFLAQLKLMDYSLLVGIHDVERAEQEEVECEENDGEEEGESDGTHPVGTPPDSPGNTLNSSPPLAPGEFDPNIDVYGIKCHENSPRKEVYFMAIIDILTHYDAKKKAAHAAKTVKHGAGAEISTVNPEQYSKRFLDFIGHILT
#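 PI5P4Kalpha ADP-Glo assay; 5 microM ATP final; 60 min RT reaction; HEPES pH 7.4/EGTA/CHAPS, 5% DMSO; controls lacking substrate or enzyme; luminescent end-point.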
# POLI inh = qHTS for Inhibitors of Polymerase Iota. Pol iota fluorescent replication assay, 10 min. Potency, µM (series often up to 115 µM), actives largely listed as inhibitors. DNA polymerase iota (Homo sapiens), Q9UNA4. 390,000 tested, 1% active. AID 588590, 2011
#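 Pol iota at 10 nM preincubated 15 min with compounds at room temperature; reaction started with fluorescent substrate, 50 nM final. Fluorescence read kinetically at 0 and 10 min; buffer-only wells as negative control.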
# Pol kappa inh = qHTS for Inhibitors of Polymerase Kappa. AID 588579, 2011. 400,000 tested, 0.53% active. DNA polymerase kappa (Homo sapiens), Q9UBT6. purified Pol kappa, fluorescent DNA synthesis assay, 10 min. Potency, µM (series often up to 107 µM), most hits filed as inhibitors
#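 Enzyme at 10 nM met test compounds for 15 min at room temperature. Substrate addition (50 nM final) began the reaction, which was monitored by fluorescence at 0 and 10 min.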
# POLB inh = qHTS Assay for Inhibitors of DNA Polymerase Beta. AID 485314, 2010. Potency, µM (top dose mostly 114 µM), most hits filed as inhibitors. P06746. 340,000 tested, 1.3% active. Pol beta primer extension/strand displacement, fluorescence kinetic
#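 10 nM enzyme + cpd, 15 min RT; start with substrate 50 nM final; read 0 min and after 10 min RT. Corrected, normalized data; 4-parameter Hill curve fit.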
# Hits are given with their value; - = inactive; ? = inconclusive; . = not tested or not shown; [ ] = another dose, or the depositor's remark. Hits are enriched below; roughly 2.8% of the tested compounds scored in any of these assays. Unless noted, calls come from the whole dose curve; as a rule, active = well fitted curve in the direction sought with a large enough effect; inconclusive = small, poorly fitted or top-dose-only effect, or another doubt; inactive = no such curve, though single readings can be large; an effect the other way counts as inactive or inconclusive.
SMILES,WRN helicase inh,POLH inh,PI5P4K alpha inh,POLI inh,Pol kappa inh,POLB inh
CC(=O)c1sc2nsc(SCCN3CCCC3)c2c1N,?,-,?,18µM,-,-
Cc1ccc(/C=C2/NC(=O)N(Cc3ccc(Br)cc3)C2=O)o1,?,-,?,-,-,-
Cc1c(C)c2cc(Cl)c(O)c(CN(C)C)c2oc1=O,-,-,.,-,-,-
Oc1c(Br)cc(/C=N/n2c(-c3ccccc3)n[nH]c2=S)c(O)c1Br,?,10µM,-84.7,?,39.8µM,-
CSCc1c(C(=O)OCC(=O)c2ccc[nH]2)oc2ccccc12,-[11.6 µM],?,-76,50µM,?,.
COc1cc(/C=C2/C(=O)ON=C2c2ccccc2)ccc1O,?,-,?,?,-,-
CS(=O)(=O)N1CCN(c2nc(-c3cccs3)nc3ccccc23)CC1,.,.,.,-,-,.
O=c1cc(-c2ccccc2)oc2c(O)c(O)ccc12,.,.,.,.,8.9µM,.
CN(C)C(CNS(=O)(=O)c1cc([N+](=O)[O-])ccc1Cl)c1ccco1 (stereo unspecified),-[11.6 µM],50µM,-,?,-,.
CCS(=O)c1ccccc1C(=O)OCC(=O)N1CCC(c2ccccc2)=N1 (stereo unspecified),-,-,-,-,-,.
COc1ccc(-c2ccc(CN3C(C)C(=O)N(Cc4cn(CCC5OCCO5)nn4)CCS3(=O)=O)cc2)cn1 (stereo unspecified),-,-,-,.,.,.
O=C(CN1C(=O)NC2(CCOc3ccccc32)C1=O)c1ccc[nH]1 (stereo unspecified),-,?,?,40µM,-,.
O=C(NCCc1ccc(Cl)cc1)c1ccc(Cn2c(=O)c3cccn3c3cccnc32)cc1,.,?,.,?,-,11µM
O=C(CSc1nc(C(F)(F)F)cc(=O)[nH]1)N1CCCC1,-,-,-,-,-,.
Cc1ccc(C(=O)CSc2nc(-c3ccccc3)nc3c2CCCC3)cc1C,.,-,.,-,-,-
O=C(CSc1nc2cccnc2n1Cc1ccccc1)NCc1ccco1,-,?,-,-,-,?
COc1cc(/C=C2/C(=N)N3C(=NC2=O)SN=C3S(C)(=O)=O)ccc1OC(=O)c1ccco1,-[11.6 µM],50µM,-66,?,-,-
Cc1ccc(C)c(NC(=O)Cn2nnc(C(=O)NCc3ccccc3Cl)c2N)c1,.,-,.,?,-,35µM
Cc1ccc(S(=O)(=O)Cc2ccc(C(=O)N3CCN(Cc4ccccc4)CC3)o2)cc1,.,.,.,.,.,25.1µM
COc1cc(C=C2C(=O)c3ccccc3C2=O)cc(OC)c1OC,-,-,-,89.1µM,-,-
COc1ccccc1-c1nnc(SCC(=O)c2ccc(F)cc2)n1-c1ccccc1,.,-,.,?,-,-
COc1ccc2c(c1)C(=O)[C@H](O)[C@@H](c1ccc(OC)c(Br)c1)O2,-,-,-,-,-,-
COc1cc(N(C)C)cc(CN(C)CCc2ccc([N+](=O)[O-])cc2)c1O,.,.,.,.,3µM,.
CC(=O)Nc1cccc(-c2nc3ccc(NC(C)=O)cc3[nH]2)c1,-,?,-,?,?,45µM
COc1ccc(C(=O)COC(=O)c2cc(-c3cccs3)nc3ccccc23)cc1,.,-,.,-,-,-
SMILES,WRN helicase inh,POLH inh,PI5P4K alpha inh,POLI inh,Pol kappa inh,POLB inh
Cc1ccc(N=Nc2c(=O)[nH]n3c(=O)cc(C)[nH]c23)cc1,-,-,?,?,-,0.89µM
O=c1c(-c2ccc(O)cc2O)coc2cc(O)cc(O)c12,-[11.6 µM],?,-,?,?,31.6µM
COc1ccc(OC)c(NC(=O)CSc2nc3[nH]c(=O)[nH]c(=O)c3s2)c1,-,50.1µM,?,?,-,.
N#C/C(=C\c1ccc(O)c(O)c1)C(=O)N1CCc2ccccc21,18µM,40µM,-,?,-,.
Nc1cc(C(=O)OCC(=O)N2CCC(Cc3ccccc3)CC2)ccc1Cl,-,-,-,-,-,.
O=C(O)c1cc2c(o1)CCC/C2=N\O,-,-,.,-,-,89µM
COc1ccc(C=C2C(=O)c3ccccc3C2=O)cc1O,-,-,-60.0,17.8µM,-,-
COc1ccc2c(c1)oc(=O)c1c3ccccc3[nH]c21,-,-,-,-,-,22µM
C#CCNC(=O)C[C@@H]1C[C@@]2(C(=O)OCC)CCCC=C2N(CCC2=CCCCC2)C1=O,-,.,-,.,.,.
CCOc1ccc(CCNC(=O)C2CCN(c3ncnc4c3nc3n4CCCCC3)CC2)cc1,.,-,.,-,-,-
Cc1cc(Cl)ccc1NNC(N)=S,-[11.6 µM],-,-,14µM,-,-
COc1cc(NC(=O)c2ccnc(N)c2)cc(C(=O)Nc2cccc(C(F)(F)F)c2)c1,-[11.6 µM],-,-,?,-,-
Cc1ccc(N2C(=O)c3cccc4c(N)ccc(c34)C2=O)c2cccnc12,?,?,-,79µM,?,?
CCNc1cc2n(c(=O)n1)CCc1cc(OC)c(OC)cc1-2,-,-,.,-,-,-
Cc1cc(C)cc(NC(=O)Cn2c(-c3cncs3)nc3ccccc32)c1,.,.,.,89.1µM,-,?
N#C/C(=C/c1ccc(-c2ccc(S(N)(=O)=O)cc2)o1)c1nc2ccccc2s1,-,?,-53,?,-,-
NC1=NC(=O)/C(=C\c2ccc(O)c([N+](=O)[O-])c2)S1,-,-,-79,-,-,?
Cc1ccc(-c2[nH]nc3c2C(c2cccnc2)C(C#N)=C(N)O3)cc1 (stereo unspecified),-,-,.,-,-,-
O=C(CSc1nc2ccccc2c(=O)n1-c1ccccc1)N1CCC1,-,-,-,-,-,-
COc1ccc2nc(N=Nc3ccc(O)c4ccccc34)sc2c1,-,?,?,-,-,44.7µM
O=C(Nc1nnc(SCc2ccc(F)cc2)s1)C1Cc2ccccc2CN1C(=O)c1ccco1 (stereo unspecified),?,22µM,?,?,?,-
COC(=O)c1ccc(-n2nnc(-c3nsc(NC(=O)c4ccc(Cl)cc4)n3)c2C)cc1,.,-,.,?,-,56µM
CCN1CCN(Cc2ccc(NC(=O)c3ccc(C)c(NC(=O)c4nccnc4N)c3)cc2C(F)(F)F)CC1,-,-,-,-,-,-
Cc1c(CC(=O)N[C@H](C(=O)O)C(C)C)c(=O)oc2cc3c(cc12)CCC(C)(C)O3,-,-,-,-,-,-
Cc1ccccc1OCc1nnc(SCC(=O)O)n1-c1ccccc1,-,-,?,?,-,-
CCn1c2c(c(=O)n3ncc(C(=O)N4CCN(c5ccc(Cl)cc5)CC4)c13)CN(Cc1ccc(OC)cc1)CC2,.,?,.,-,-,-
